Test results taken from publication PMC10726135, “HNF4α isoforms regulate the circadian balance between carbohydrate and lipid metabolism in the liver”.
Whole data set: some 18,000 sequences, median “log2 normalized intensity” near 0.39, cut for the highest 2% near 6.6. The full list was thinned out, with the highest values kept by preference.

biological target: T1, HNF4alpha2 (COS-7 nuclear extract) (Homo sapiens, UniProt P41235 1-474); assay: protein-binding microarray; COS-7 nuclear extract on double-stranded Agilent 4x180k PBM; binding buffer, salt, pH and temperature not given in the material; high values mean tight binding; settings: chain copies: 2; label: 3' end of strand 1 on the slide; dsDNA, one strand shown
T1 sequence: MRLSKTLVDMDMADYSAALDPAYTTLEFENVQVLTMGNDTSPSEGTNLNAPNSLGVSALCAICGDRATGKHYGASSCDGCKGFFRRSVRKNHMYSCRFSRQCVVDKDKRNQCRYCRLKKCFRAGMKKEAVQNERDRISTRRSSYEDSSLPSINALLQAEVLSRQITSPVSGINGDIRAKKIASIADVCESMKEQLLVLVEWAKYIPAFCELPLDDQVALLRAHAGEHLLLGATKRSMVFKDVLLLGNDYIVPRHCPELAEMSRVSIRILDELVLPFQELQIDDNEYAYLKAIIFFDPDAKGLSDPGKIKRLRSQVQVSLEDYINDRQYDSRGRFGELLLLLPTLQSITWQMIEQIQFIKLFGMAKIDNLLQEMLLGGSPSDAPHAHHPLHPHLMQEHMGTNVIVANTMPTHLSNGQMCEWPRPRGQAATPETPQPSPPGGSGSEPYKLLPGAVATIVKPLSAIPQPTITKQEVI
Method in brief: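 COS-7 cells were transiently transfected by CaPO4 with an expression vector for a human HNF4α isoform, and nuclear extracts were prepared from them. The extracts were applied to a custom Agilent SurePrint G3 4x180k array of double-stranded ~60-nt oligonucleotides, with ~44,000 test sequences spotted in quadruplicate. An Agilent G2565CA scanner imaged bound HNF4α at 2-µm resolution. Binding signal is the background-corrected, normalized gProcessedSignal from Agilent software.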

| Sequence | binding signal [log2 normalized intensity] |
| --- | --- |
| CTGTGTCATCTGAACTCTGACCAACGCCTCGCCTAGGGAGATTAGAGTATCGGTCGA | 2.73 |
| CCCAGGTCCAGCCTTTGGGCAGGGGCATCCGCCTAGGGAGATTAGAGTATCGGTCGA | -0.72 |
| ACCCCAAAACCCCCAAAGGTGAGTAGGGCCGCCTAGGGAGATTAGAGTATCGGTCGA | 2.67 |
| AGATATCAGAAATGCATGAGTGACCTTTATGCCTAGGGAGATTAGAGTATCGGTCGA | 4.97 |
| CACACACACACACACACCCCACACACCAAAGCCTAGGGAGATTAGAGTATCGGTCGA | 3.12 |
| GGAGACCACTGGTGTAAGCTCTGGAGTCCAGCCTAGGGAGATTAGAGTATCGGTCGA | 0.767 |
| CTATTATGCCTTGACTTCAAATCATACTGAGCCTAGGGAGATTAGAGTATCGGTCGA | 0.897 |
| TCTAAGACATAACACAGGTGACCTTTGCTCGCCTAGGGAGATTAGAGTATCGGTCGA | 8.37 |
| GGACTTTGGGCTGTGTTTTGCCCCTGCAGAGCCTAGGGAGATTAGAGTATCGGTCGA | 3.66 |
| ATGTACATGGACTTTGAACCAAGATATGCTGCCTAGGGAGATTAGAGTATCGGTCGA | 6.75 |
| ACGTCTGTTAACCAAGATACTGGGTCAGAGGCCTAGGGAGATTAGAGTATCGGTCGA | 1.11 |
| GTCTGATCTTCCTGAGGAGAGCAAAGATCAGCCTAGGGAGATTAGAGTATCGGTCGA | 2.54 |
| CCTAAATCTAAGCTGGACTTTGAACTTCATGCCTAGGGAGATTAGAGTATCGGTCGA | 8.99 |
| CCACATTCTGAGACTAAAGAGTACACAAAGGCCTAGGGAGATTAGAGTATCGGTCGA | -0.922 |
| GAGGGATTTTCAGTATACTGACTTATCAGGGCCTAGGGAGATTAGAGTATCGGTCGA | 0.535 |
| AGATTTGAATATGTACATGGACTTTGAACCGCCTAGGGAGATTAGAGTATCGGTCGA | 10.3 |
| AAGTTGGAATTTGGGTGATCCTGGTAGCAGGCCTAGGGAGATTAGAGTATCGGTCGA | 0.0957 |
| TGTTACTTATAAATAATCTCAACCATACAAGCCTAGGGAGATTAGAGTATCGGTCGA | -0.991 |
| CCAGTTCTTTTGACCTTTGCCTCATTCTTAGCCTAGGGAGATTAGAGTATCGGTCGA | 6.03 |
| CACATTGCAGTATGCCCCCCCACCCCACACGCCTAGGGAGATTAGAGTATCGGTCGA | 6.96 |
| TCATCGCACCGGCAGGGGAGAACTTCCTCCGCCTAGGGAGATTAGAGTATCGGTCGA | -0.988 |
| CCTCTGCACCCCACCAAGGACTGGACCACCGCCTAGGGAGATTAGAGTATCGGTCGA | 2.34 |

| Sequence | binding signal [log2 normalized intensity] |
| --- | --- |
| GGGAAACACAGACTCCAAAGAATGGAAGGCGCCTAGGGAGATTAGAGTATCGGTCGA | -0.871 |
| ATTTGGACTTTTACTCTTAGAGATAATGGGGCCTAGGGAGATTAGAGTATCGGTCGA | 2.13 |
| GATGTTCGTTTGGATCGCTTGGCTCAGGCCGCCTAGGGAGATTAGAGTATCGGTCGA | -0.819 |
| GTCTGACCAACCTGTCCAAAGGTCATCTGTGCCTAGGGAGATTAGAGTATCGGTCGA | 7.04 |
| ATCACTGAAGCGACCCCTCGAGGCAACCTTGCCTAGGGAGATTAGAGTATCGGTCGA | 1.12 |
| CGCCGGGCGCCGCTCTGAGTGACCTTTCACGCCTAGGGAGATTAGAGTATCGGTCGA | 4.57 |
| GGGCCCAGGGTTCTCTGTGACCTTTGGAAGGCCTAGGGAGATTAGAGTATCGGTCGA | 8.2 |
| CAGGACTGCGTAACTTACAGTGCACTTTGAGCCTAGGGAGATTAGAGTATCGGTCGA | 4.9 |
| ACTCCTTTGCTTATCTGATAAGTCCATACCGCCTAGGGAGATTAGAGTATCGGTCGA | 1.53 |
| AATCATGGGCCCACAGATGATCAAAGGTCAGCCTAGGGAGATTAGAGTATCGGTCGA | 7.06 |
| GTATCTAATCTCAGATATGCTAATTAACCCGCCTAGGGAGATTAGAGTATCGGTCGA | 1.79 |
| CTTACTTGGCCTGTTTGCTGAAGGCCATGCGCCTAGGGAGATTAGAGTATCGGTCGA | 0.0452 |
| CCACTGGAGTCTTGTTTGTCAAGTTTGGTAGCCTAGGGAGATTAGAGTATCGGTCGA | 1.81 |
| AAGCAGAAGCTGCACACATGTCAAAGGTCAGCCTAGGGAGATTAGAGTATCGGTCGA | 6.19 |
| TCAGGAGCCCCACAGAGCAAAGGTCATGCAGCCTAGGGAGATTAGAGTATCGGTCGA | 5.38 |
| GTCAGTTGATAAACAGATAACTGGGGGCAAGCCTAGGGAGATTAGAGTATCGGTCGA | 0.764 |
| GCATGGAATGACTTTGGGGAAATGACCTTTGCCTAGGGAGATTAGAGTATCGGTCGA | 7.23 |
| TTCCTCCCACTCTGACATCCCCCTTTCTCTGCCTAGGGAGATTAGAGTATCGGTCGA | 3.26 |
| CCTGACCTGCCCTTTGTCCCTCCTGCTAGTGCCTAGGGAGATTAGAGTATCGGTCGA | 3.3 |
| GCCCCCGCAGACCCAGTCTTAGGGACTAAGGCCTAGGGAGATTAGAGTATCGGTCGA | 3.86 |
| TCACCCTCTCCACCCCCATGCAAGTTCCCAGCCTAGGGAGATTAGAGTATCGGTCGA | 5.26 |
| CTTTGCTCCCACCCTGCAATTCCCCTGGGCGCCTAGGGAGATTAGAGTATCGGTCGA | 3.29 |

| Sequence | binding signal [log2 normalized intensity] |
| --- | --- |
| CTTTGTATAAGCCGTGCAAAGTTCATCCCTGCCTAGGGAGATTAGAGTATCGGTCGA | 3.24 |
| GGTGAAATAGCTGAACTATTTAAGGCCTTTGCCTAGGGAGATTAGAGTATCGGTCGA | 0.822 |
| AGTGCTGCATGCAAAAAGGCTGACCTTTGAGCCTAGGGAGATTAGAGTATCGGTCGA | 7.82 |
| GAACAGGTCAAAGGTCAGTTTCTTTAAGACGCCTAGGGAGATTAGAGTATCGGTCGA | 7.04 |
| ATGCCCCATGGTAAGAACTACAGTTGACCTGCCTAGGGAGATTAGAGTATCGGTCGA | 4.18 |
| TCATGGCTCACTGCACCTTGACCTCCTGGGGCCTAGGGAGATTAGAGTATCGGTCGA | 4.99 |
| GGATCGGAACCCCACCCCCACGCCCCCCAGGCCTAGGGAGATTAGAGTATCGGTCGA | 7 |
| ATACTTTCAGCTAGCTGAGTGAGTAGGTTCGCCTAGGGAGATTAGAGTATCGGTCGA | 1.31 |
| TTAGCAGATAAATCTAGGCCTAGGCATTGAGCCTAGGGAGATTAGAGTATCGGTCGA | -0.468 |
| AGCTGACGCCCCACCCCCTCCACCCCTGCCGCCTAGGGAGATTAGAGTATCGGTCGA | 6.82 |
| TAGATAAGAGCTGAGGAAGTGCTGACCTTTGCCTAGGGAGATTAGAGTATCGGTCGA | 5.77 |
| ATTCCTATCGCCCTTCTGTCAAGTCCAAAGGCCTAGGGAGATTAGAGTATCGGTCGA | -0.648 |
| CTATTGTCCTATGACCCTGCCAAATCCCCCGCCTAGGGAGATTAGAGTATCGGTCGA | 4.52 |
| AGATCAGATGGGGTGAACTTTGGACCACATGCCTAGGGAGATTAGAGTATCGGTCGA | 7.41 |
| CACAAGCTGGGTCAACATCAGCCCTCCTAGGCCTAGGGAGATTAGAGTATCGGTCGA | 1.49 |
| TTGGCAGATTAGATATATCTGTACTCAAACGCCTAGGGAGATTAGAGTATCGGTCGA | 1.27 |
| AAAATTAAGGTTCAAAGGGAAAAAATAATCGCCTAGGGAGATTAGAGTATCGGTCGA | -0.757 |
| TTCTCCAGGAAGTTCAGGCCTCGGCTTCATGCCTAGGGAGATTAGAGTATCGGTCGA | -0.98 |
| CTTCTGCCCCCGCAGACCCAGTCTTAGGGAGCCTAGGGAGATTAGAGTATCGGTCGA | 4.14 |
| CCTTTCATGTACTGTTCAGTTCCTATTTCAGCCTAGGGAGATTAGAGTATCGGTCGA | 1.72 |
| GACATCTGGAAATGTTTGTAGGGACTTTGAGCCTAGGGAGATTAGAGTATCGGTCGA | 4.28 |
| CAATCCTGGAGAAGGAGCACCAATGACCTTGCCTAGGGAGATTAGAGTATCGGTCGA | 3.47 |

| Sequence | binding signal [log2 normalized intensity] |
| --- | --- |
| CCCAGGTACGGAGGACAGCCACCCGTGCTTGCCTAGGGAGATTAGAGTATCGGTCGA | -0.928 |
| TTGATCCAGGATCCTTCTTGACCAGGCAAGGCCTAGGGAGATTAGAGTATCGGTCGA | -0.434 |
| CCATACCTCTTGCGTGTTATCTATGGAACAGCCTAGGGAGATTAGAGTATCGGTCGA | 1.5 |
| AATCCCTTAGGCTTTTGCACTTTACTCAGAGCCTAGGGAGATTAGAGTATCGGTCGA | 3.14 |
| TCCTTTGGATCATGTGTCTGAGCAAGTTTCGCCTAGGGAGATTAGAGTATCGGTCGA | 2.08 |
| GAGGTGTCAGCCACCCCTCCTCCTGGGGGCGCCTAGGGAGATTAGAGTATCGGTCGA | 2.64 |
| AGGGCAAAGGTCACCAGCTAAGCTGTTACTGCCTAGGGAGATTAGAGTATCGGTCGA | 5.12 |
| CAAAACTTTAGGACTTTGAACCTTGGGTCTGCCTAGGGAGATTAGAGTATCGGTCGA | 7.13 |
| AGTTATATCTTACCTCCTTCTCCCCCATGCGCCTAGGGAGATTAGAGTATCGGTCGA | 4.87 |
| CACTGGGGTCATGGAGCTGGAGGGCAAAGGGCCTAGGGAGATTAGAGTATCGGTCGA | 3.25 |
| AGGACTTTGGACCGTCTTGTGGATCCTTGGGCCTAGGGAGATTAGAGTATCGGTCGA | 4.73 |
| GTGGTCCTAAAATTGACCTTTGATCACTCAGCCTAGGGAGATTAGAGTATCGGTCGA | 9.68 |
| GTGCTATCTCAGCTCACTGTAACCTTTGCCGCCTAGGGAGATTAGAGTATCGGTCGA | 3.93 |
| ATTCTCTTATCTACTTTAAGATTTGACCCTGCCTAGGGAGATTAGAGTATCGGTCGA | 5 |
| ACTGATCTCTGGCTTGATCCCTGAACTTTGGCCTAGGGAGATTAGAGTATCGGTCGA | 3.32 |
| TACCCCTGTGGTTGACCTTTAGTCTCTAGCGCCTAGGGAGATTAGAGTATCGGTCGA | 6.48 |
| AAGAGATAAAAGAGAAGATAATGGATTGGGGCCTAGGGAGATTAGAGTATCGGTCGA | -0.492 |
| GGCGGCTAGTGTACAGGTGACCTTTGGAATGCCTAGGGAGATTAGAGTATCGGTCGA | 8.95 |
| AGCATTTTTGTATGCATAAGGCCTTGGACCGCCTAGGGAGATTAGAGTATCGGTCGA | 3.11 |
